From PubChem BioAssay AID651599 (National Center for Advancing Translational Sciences (NCATS), 2012)
Inconclusive results are not listed. Calls of active or inactive are those of the source. Calls follow the shape of the dose curve; as a rule, active = well fitted inhibition curve with a large enough effect; inconclusive = small, poorly fitted or top-dose-only effect; inactive = no such curve, though single readings can be large or run the other way.

The compounds below were run against Tumor susceptibility gene 101 protein (Homo sapiens) (UniProt Q99816) (assay: qHTS Assay for Iinhibitors of HIV-1 Budding by Blocking the Interaction of PTAP/TSG101: Hit Validation in TR assay). Conditions: Tsg101 binding domain + Texas Red-labeled PTAP peptide, fluorescence polarization, 20 min; series mostly up to 57.5 µM.
Chain of Tumor susceptibility gene 101 protein (Homo sapiens) (Q99816 whole entry, looked up, the tested form may be a part): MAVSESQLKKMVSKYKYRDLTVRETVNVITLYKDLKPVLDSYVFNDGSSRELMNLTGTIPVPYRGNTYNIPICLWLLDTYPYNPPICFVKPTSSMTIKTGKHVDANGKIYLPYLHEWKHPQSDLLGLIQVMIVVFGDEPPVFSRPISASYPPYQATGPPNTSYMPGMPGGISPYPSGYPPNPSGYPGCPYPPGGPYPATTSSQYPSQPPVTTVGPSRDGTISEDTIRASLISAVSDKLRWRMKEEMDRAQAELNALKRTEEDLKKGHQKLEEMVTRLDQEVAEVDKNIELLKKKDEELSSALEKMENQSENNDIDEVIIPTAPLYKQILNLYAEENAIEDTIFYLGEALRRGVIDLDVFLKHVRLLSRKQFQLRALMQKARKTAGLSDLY
From the text: Stages of the HIV-1 replication cycle, specifically virus assembly and release, provide underexploited targets for the development of novel antiviral inhibitors. The late stages of HIV-1 replication are mediated by the Gag precursor protein, Pr55Gag. Expression of Pr55Gag is both necessary and sufficient for the production of virus-like particles from Gag-expressing cells. The Gag protein hijacks key host proteins involved in endocytic machinery of the host cell to promote endosomal processing and viral budding. The budding process requires a direct interaction between a […] (PTAP) motif in the p6 domain of Gag and the cellular endosomal sorting protein known as Tsg101. In this way, the Gag PTAP motif promotes the host cells to recruit viral particles to the plasma membrane where the new viral particles are released, effectively turning the host cells into viral factories. A fluorescence anisotropy assay has been developed to quantitatively measure the PTAP-Tsg101 interaction which can be used to screen for inhibitors of this interaction.
This hit validation assay is similar to the primary assay but uses the Texas Red label instead of FITC.
NIH Molecular Libraries Probe Production Network [MLPCN]
NIH Chemical Genomics Center [NCGC]
PI Name: Dr. Eric Freed, NCI
Two uL of the Tsg101 binding domain in buffer (10 mM HEPES pH 7.5; 0.15 M NaCl, 0.01% Tween 20; 3 mM EDTA;0.1 mM TCEP) was dispensed into Greiner black MB 1536-well plates (final concentration 10 uM). Then, 23 nL of compounds or DMSO were delivered to each well using a pin tool. Finally, 2 uL of a TR-labeled peptide containing the PTAP motif (1) in the same buffer was dispensed (50 nM final concentration) and the binding was allowed to proceed for 20 min. at r.t. Fluorescent polarization was determined using TR excitation and polarized emission filters on a Perkin Elmer Viewlux.
Keywords: Tsg101, PTAP, Gag, HIV, fluorescent polarization, MLSMR, MLPCN, NIH Roadmap, qHTS, NCGC

Potency, inactive:
COc1ccc(OC)c(/C=C(\C#N)c2nc(-c3ccc(F)cc3)cs2)c1
CCN1CCN(Cc2ccc(NC(=O)Nc3ccccc3OC)cc2)CC1
O=C(NCc1cccc(F)c1)c1cccc2c1C(=O)c1ccc(N3CCC(Cc4ccccc4)CC3)cc1S2(=O)=O
CSC1=NSC2=NC(=O)/C(=C\c3coc4ccccc4c3=O)C(=N)N12
O=C(c1ccccc1)c1ccc(O)cc1O
COC(=O)c1cc(N2CCN(C)CC2)nc2ccccc12
CCCn1c(=N)c(S(=O)(=O)c2ccccc2)cc2c(=O)n3cccc(C)c3nc21
O=C1/C(=C/c2cccc(F)c2)Oc2cc(O)ccc21
Cn1c(=O)cc2c3c(c(N4CCCCC4)ccc31)C(=O)c1ccccc1-2
Cc1cc(/C=C2\SC(=S)N(Cc3ccco3)C2=O)c(C)n1-c1cccnc1
O=C1NC(c2ccco2)Nc2sc3c(c21)CCN(Cc1ccccc1)C3 (stereo not given)
Cc1ccccc1-c1ccc(/C=C2/SC(N3CCOCC3)=NC2=O)o1
COc1ccc(OC)c(/C=C(\C#N)c2nc3ccccc3c(=O)[nH]2)c1
O=c1oc2c3c4c(cc2c2c1CCC2)OCCN4CCC3
O=C(NC1CCCCC1)c1cccc2c1C(=O)c1ccc(N3CCC(Cc4ccccc4)CC3)cc1S2(=O)=O
CC(=O)Nc1ccc(N=Cc2c(O)c(C(=O)Nc3ccccc3)cc3ccccc23)cc1
S=C(Nc1ccc(N2CCOCC2)cc1)Nc1ccc2nc(-c3ccco3)c(-c3ccco3)nc2c1
Oc1ccc2ccc3cccc[n+]3c2c1
COc1ccc2c3c(cccc13)C(=O)CC2
CCN1CC=C2C(C#N)=C(N)C(C#N)(C#N)[C@H](c3cccc(OC)c3OC)[C@H]2C1
O=c1[nH]nc(-c2ccc(F)cc2)cc1Cc1ccc(F)cc1
OC(CN1CCN(c2ccccn2)CC1)Cn1c2ccccc2c2ccccc21 (stereo not given)
C=CCOn1c(=O)c(-c2cc3ccccc3o2)[n+]([O-])c2ccccc21
CCN(C(=O)c1sc2nc3n(c(=O)c2c1C)CCCC3)c1ccccc1F
Cn1cc(/C=C2\SC(=S)N(NC(=O)c3ccccc3Cl)C2=O)c2ccccc21
CCN(CC)c1ccc2cc(-c3nc(-c4ccc(OC)cc4)cs3)c(=O)oc2c1
Cc1c(C(=O)Nc2cccc(C(F)(F)F)c2)sc2nc3n(c(=O)c12)CCCC3
Nc1ccc2nc(-c3ccccc3)c(-c3ccccc3)nc2c1
CCN(CC)c1ccc(/C=C(\C#N)C(=O)c2ccc(Br)cc2)cc1
CCOc1ccc2nc3cc(NCc4ccc(OC)cc4)ccc3c(N)c2c1
CCn1c(/C=C/c2cc[n+](C)cc2)nc2ccccc21
Cc1ccc(NC(=O)/C(C#N)=C(\N)C(Cl)(Cl)Cl)nc1
OCCN(CCO)c1nc(N2CCCCC2)c2nc(N(CCO)CCO)nc(N3CCCCC3)c2n1
C/C(=N\NC(=O)CC#N)c1cc2ccc(O)cc2oc1=O
CN(C)CCNc1ccc2ncn3c4ccc(O)cc4c(=O)c1c23
COc1ccc(N(C(=O)c2snc(C(N)=O)c2N)C(C(=O)NC2CCCC2)c2ccc3ncccc3c2)cc1 (stereo not given)
Cc1ccc(C(=O)Nc2ccc(C(=O)O)cc2)cc1S(=O)(=O)NCc1ccccc1
COc1ccccc1Nc1nc2ccc(C)cc2cc1C#N
O=C(NC1CC1)c1cccc2c1C(=O)c1ccc(N3CCC(Cc4ccccc4)CC3)cc1S2(=O)=O
CCn1cc(C=C2C(=O)c3ccccc3C2=O)c2ccccc21
